PubChem BioAssay AID743279 (National Center for Advancing Translational Sciences (NCATS), 2014)
In all, about 360,000 compounds went through this assay and about 17,000 (4.7%) were called active. About 5% were inconclusive and are not listed. Cut-off read from the data, not from the text of the source: active = activity change below about -50%; inconclusive = mostly about -30% to -49%; inactive = weaker than that. Many of the other results were omitted from the sample, so actives are more common in it than they were.

Experiment: qHTS for Inhibitors of Inflammasome Signaling: IL-1-beta AlphaLISA Primary Screen
Conditions: THP-1 LPS/ATP IL-1B secretion, 16 h; at 57.5 µM, active compounds read low
How it was run: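 Secreted IL-1B measured by AlphaLISA bead assay after 16 h compound exposure of THP-1 cells; compounds (final up to 57.5 uM) added 1 h before LPS (250 ng/mL) and ATP (1.25 mM) stimulation; lower signal means less secretion.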
% is set by controls: 0 for no effect and ±100 for the full control effect.

SMILES	activity change
Cc1cc(C)cc(OCC(=O)O/N=C(\N)Cc2ccc([N+](=O)[O-])cc2)c1	-24.7% (inactive)
Cn1c(NCc2cccnc2)nc2cc(-c3ccc(F)cc3)sc2c1=O	4.79% (inactive)
c1ccc(-n2nnnc2-c2cccnc2)cc1	-6.19% (inactive)
FC(F)(F)c1cccc(NC(=S)Nc2cccc(Cl)c2)c1	-14.7% (inactive)
NC(N)=N/N=C/c1ccc(OCc2ccc(Cl)cc2Cl)cc1	-97.9% (active)
CNc1ccc([N+](=O)[O-])cc1C(=O)O	12.5% (inactive)
COc1cc([N+](=O)[O-])cc([N+](=O)[O-])c1NC(=O)N1CCOCC1	-92.7% (active)
O=C(Nc1ccn(CCCNCc2ccc3[nH]ccc3c2)c(=O)n1)OCc1ccccc1	-20.2% (inactive)
COc1cc(C(=S)NC2CCCCC2)ccc1O	5.59% (inactive)
O=C(Nc1ccc(S(=O)(=O)NCC2CCCO2)cc1)c1ccc(F)cc1 (centres undefined)	11.6% (inactive)
Cc1ccc(-c2nn(-c3cccc(F)c3)cc2CNCCc2ccncc2)o1	-77.5% (active)
CCOC(=O)C1=C(CSc2nccn2C)NC(=O)NC1c1ccc(OC)cc1 (centres undefined)	-4.23% (inactive)
Cc1cc2oc(C(=O)Nc3c(C)n(C)n(-c4ccccc4)c3=O)c(C)c2cc1Cl	0% (inactive)
CN(CC(=O)NCc1ccc2c(c1)OCO2)CC(=O)Nc1ccc(F)c(F)c1F	-7.29% (inactive)
O=C1/C(=C/c2ccc(F)cc2)SC(=S)N1CCCC(=O)N1CCCCC1CCO (centres undefined)	-86.6% (active)
CC(Nc1nc(N2CCCC2)nc2ccccc12)c1ccccc1 (centres undefined)	-80.2% (active)
COC(=O)COc1cccc2c(=O)n(CC(=O)NCc3ccccc3)ccc12	-57.4% (active)
O=C(c1cc(C2CCCCN2S(=O)(=O)c2ccccc2)on1)N1CCOCC1 (centres undefined)	0% (inactive)
Oc1cccc(CCc2ccccn2)c1	-8.08% (inactive)
O=C(NC(Cc1c[nH]c2ccccc12)C(=O)N/N=C/c1ccc(Br)cc1)c1cccs1 (centres undefined)	-61.1% (active)
COC(=O)Cn1cc(/C=C/[N+](=O)[O-])c2ccccc21	-27.5% (inactive)
COc1ccc2sc(-c3ccc(N(C)C)cc3)c(-c3ccc4cc[nH]c4c3)c2c1	-13.1% (inactive)
CC(C)(O)C1=C[N+](=O)CC=C1	16.1% (inactive)

SMILES	activity change
CCOC(=O)[C@]12CCCC=C1N(Cc1ccc3c(c1)OCO3)C(=O)[C@H](CC(=O)N1CCN(C(=O)c3ccco3)CC1)C2	-17.6% (inactive)
CCN(CC)CCOc1ccc2c(c1)C(=NNC(=O)c1ccccn1)c1cc(OCCN(CC)CC)ccc1-2	-56.2% (active)
CC(OC(=O)CNC(=O)c1ccco1)C(=O)Nc1ccc(Cl)cn1 (centres undefined)	12.3% (inactive)
CCc1nc(N2CCN(C(C)=O)CC2)c2c3c(sc2n1)CCCC3	-1.89% (inactive)
O=C(NC1CCCCC1)C(c1cc2ccccc2o1)n1c(=O)c(-c2ccco2)nc2ccccc21 (centres undefined)	-2.14% (inactive)
COc1cc(C(=O)OCC(=O)N(CC(C)C)C2CCS(=O)(=O)C2)ccc1OCC(C)C (centres undefined)	-19.9% (inactive)
O=C(CN1C(=O)NC2(CCCCCC2)C1=O)NCc1ccc(F)cc1	-13.3% (inactive)
CC(=C/c1ccccc1)/C=N/NC(=O)c1cc(C)oc1C	-1.83% (inactive)
CN(C)CCNc1ccc(-c2n[nH]c(=O)c3ccccc23)cc1[N+](=O)[O-]	-56.7% (active)
COc1ccc(C2OC(CCc3ccccc3)Cc3[nH]c(=S)[nH]c(=O)c32)cc1 (centres undefined)	-10.2% (inactive)
CC(C)c1ccc(S(=O)(=O)N2CCN(C(=O)c3ccc(N4CCCC4)c([N+](=O)[O-])c3)CC2)cc1	-52% (active)
CNC[C@H]1OCc2cnnn2CCCC(=O)N([C@H](C)CO)C[C@@H]1C	-6.3% (inactive)
O=C(Nc1nccs1)c1cc(S(=O)(=O)N2CCOCC2)c(Cl)cc1Cl	-105% (active)
CC1CCN(C(=S)c2ccc(-c3ccc(Cl)cc3Cl)o2)CC1	-11.9% (inactive)
Cc1ncoc1C(=O)N1CCCC(C(=O)c2ccc3c4c(cccc24)CC3)C1 (centres undefined)	-21.9% (inactive)
CCOc1ccc(S(=O)(=O)N2CCN(C(=S)NCC3CCCO3)CC2)cc1 (centres undefined)	8.09% (inactive)
N#CCSc1nc2ccc(N3CCOCC3)cc2c(=O)n1CCc1ccccc1	-50.9% (active)
CCNC(=O)COC(=O)/C=C/c1c(C)nn(Cc2cccc(OC)c2)c1Cl	-4.38% (inactive)
CC(Sc1ccc(S(=O)(=O)N2CCN(C)CC2)cn1)C(=O)NC1CCCC(C)C1C (centres undefined)	-7.4% (inactive)
Cc1onc(C(=O)NCc2ccc(F)cc2)c1[N+](=O)[O-]	10% (inactive)
N#CCCN(C(=S)Nc1ccc(Cl)c(Cl)c1)C1CCCCC1	-17.1% (inactive)
O=C(CN(C(=O)CCC(=O)Nc1nccs1)c1ccc(F)cc1)NCc1ccc2c(c1)OCO2	-10.1% (inactive)
COc1ccc(/C=N/NC(=O)Cn2cc(C(F)(F)F)ccc2=O)cc1	-1.55% (inactive)

SMILES	activity change
CCc1ccc(OCC2c3cc(OC)c(OC)cc3CCN2C(C)=O)cc1 (centres undefined)	-10.3% (inactive)
Cc1ccc(N(NC(=O)C(C)(C)O)C(=O)c2ccccc2)cc1C	38.2% (inactive)
CCOc1c(OC)cc(C2C(C#N)=C(N)Oc3n[nH]c(-c4ccncc4)c32)cc1OC (centres undefined)	25.5% (inactive)
Cc1ccc(Cn2cc(CN3CC(N4CCN(C)CC4)CS3(=O)=O)nn2)cc1 (centres undefined)	1.38% (inactive)
CC(=O)c1ccc(-c2cnc3c(NC=O)cc(-c4cccc(NS(C)(=O)=O)c4)cn23)cc1	-68.2% (active)
O=S1(=O)CCN(Cc2ccccc2)CC1	-15.7% (inactive)
COc1ccc(C2CC(c3cccs3)=NN2C(=O)CSc2nnc(N)s2)cc1OC (centres undefined)	-61.5% (active)
CC1Oc2ccccc2N(Cc2cccnc2)C1=O (centres undefined)	-12.7% (inactive)
CCCOc1ccc(F)cc1-c1cc(C(=O)Nc2ccc(F)cc2)[nH]n1	3.22% (inactive)
COc1ccc(C(N)c2csc(NC(=O)Nc3cccc(C(F)(F)F)c3)n2)cc1 (centres undefined)	-81.4% (active)
CC(C)CN1C(=O)CN(S(C)(=O)=O)CC1(C)C(=O)NCc1ccccc1 (centres undefined)	37.5% (inactive)
CC(C)c1cc(Cn2c3ccccc3c(=O)n2C(C)Cn2cc(C3CC3)nn2)on1 (centres undefined)	-6.05% (inactive)
O=C(Cn1cc(-c2nnnn2-c2ccc(Cl)cc2)c(=O)c2ccccc21)c1ccccc1	33.2% (inactive)
CC(=O)NC(Cc1c[nH]c2ccccc12)C(=O)NCCc1ccccc1 (centres undefined)	-9.89% (inactive)
O=C(NCCS(=O)(=O)N1CCN(c2ccccc2)CC1)c1cc(=O)c2ccccc2o1	-1.79% (inactive)
CNc1cncc(-c2ccc(NS(C)(=O)=O)cc2)n1	6.32% (inactive)
Cc1ccc([C@H]2N[C@]3(CCCN(Cc4ccccc4)C3=O)[C@H]3C(=O)N(Cc4ccccc4)C(=O)[C@@H]23)cc1	19.2% (inactive)
Cc1ccc(Cc2c(-c3ccccc3)nc3ccc(Cl)cn23)cc1	1.06% (inactive)
COc1ccc(C(C)(O)c2nc(-c3cc(F)cc(F)c3)cs2)cc1 (centres undefined)	42.9% (inactive)
COc1ccccc1NC(=O)/C=C/C(N)=O	-100% (active)
CCOC(=O)c1cccc(NC(=O)c2ccc(F)cc2F)c1	13.7% (inactive)
NC(CSC12CC3CC(CC(C3)C1)C2)C(=O)O (centres undefined)	23.7% (inactive)
Cc1ccc(Nc2nc(C)cc(C)c2C(N)=O)cc1	19.4% (inactive)

SMILES	activity change
COc1ccc(C(NC(=O)C2CCN(CCCc3ccccc3)CC2)c2cccs2)cc1 (centres undefined)	-24% (inactive)
CCOC(=O)C1C(=O)NC(N2CCN(c3ccccc3)CC2)=NC1c1ccco1 (centres undefined)	-8.04% (inactive)
CCOc1ccc2[nH]c(=S)sc2c1	32.5% (inactive)
Cc1cccc(CN2CCN(C3CN(Cc4cn(Cc5cc(C)cc(C)c5)nn4)S(=O)(=O)C3)CC2)c1 (centres undefined)	-18.8% (inactive)
N=C1C(c2nc3ccccc3s2)=C(O)CN1NC(=O)c1ccc([N+](=O)[O-])cc1	-90.6% (active)
CC(=O)N1CCN(CC(=O)Nc2ccc(SC(F)F)cc2)CC1	8.74% (inactive)
O=C1c2ccccc2C(=O)c2c1cccc2N1CCN(CCO)CC1	-59.1% (active)
CC1(C)N=C(N)NC(Nc2ccc(Cl)cc2)=N1	-77.7% (active)
CCn1c(SCC(=O)Nc2ccc(Br)cc2)nc2sc3c(c2c1=O)CCN(C)C3	-54.3% (active)
Fc1ccc(NC(=S)N2CCc3[nH]c4ccccc4c3C2)cc1	11.5% (inactive)
CCc1ccc(NC(=O)N[C@H](C(=O)O)C(C)CC)cc1 (some centres undefined)	21.9% (inactive)
COc1cc(OC)cc(C(=O)NNC(=O)Cc2cccs2)c1	-1.89% (inactive)
COc1ccc(CN(C)Cc2nc3cc(OC)c(OC)cc3c(=O)[nH]2)c(OC)c1	1.63% (inactive)
Cc1cc(C)c2nc(-c3cccnc3)cc(C(=O)Nc3ccc(S(=O)(=O)Nc4onc(C)c4C)cc3)c2c1	16.5% (inactive)
CC(=O)Nc1nc2ccccc2n1Cc1ccc(C)cc1	-12.8% (inactive)
Cc1nnc(SC(C)C(=O)c2c[nH]c3ccccc23)n1C1CC1 (centres undefined)	0% (inactive)
CCc1nc2c(OCCOc3ccccc3)cccn2c1N(C=O)Cc1ccc(OC)cc1	29.8% (inactive)
CO/N=C(\N)c1ccc([N+](=O)[O-])cc1	-10.8% (inactive)
CC(=O)c1cc(CN2CCC(C(=O)Nc3cccc(-c4cscn4)c3)CC2)cs1	inactive
COc1ccc(S(=O)(=O)N2CCN(C)CC2)c(C)c1	-5.01% (inactive)
